Experimental findings from PubChem BioAssay (NCI) are described below.

Some test systems named below: NCI-H23 lung; NCI-H226 lung; HOP-62 NSCLC; NCI-H460 lung; HOP-92 NSCLC; NCI-H522 lung; A549/ATCC NSCLC; 786-0 renal; COLO 205 colon; DU-145 prostate; K-562 leukemia; MALME-3M melanoma; MDA-MB-231 breast; RXF 393 renal; SF-268 CNS; SF-295 CNS; SF-539 CNS; UACC-257 melanoma; M14 melanoma; NCI-H322M lung.
What all share (experiment): NCI-60 one-dose screen, 48 h (100 = growth as untreated, 0 = no growth, -100 = all killed)
Common to all, as to details: 10 µM

This is part of a sample that, as a whole, favours compounds with a hit. Of some 83,000 tested, about 20% had one in any assay.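 The test compound was applied at a single concentration to cells in 96-well plates for 48 hours, and percent growth was recorded.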 Unmarked numbers belong to inactive results. Active and inactive are the calls of the source. Rule for the calls: active = growth percent below 10; inactive = the rest.

As for `CCOC(=O)CSc1c([N+](=O)[O-])ncn1C`, the growth in the assay on NCI-H23 lung is 95.6%; with NCI-H226 lung, 105%; in the assay with HOP-62 NSCLC it was 98.6%; with NCI-H460 lung, 104%; in the assay on HOP-92 NSCLC it was 113%; in the assay on NCI-H522 lung it was 99.9%. Moreover, the growth in the assay on A549/ATCC NSCLC was 97.6%; with 786-0 renal, 111%; with COLO 205 colon it was 110%; with DU-145 prostate, 105%; with K-562 leukemia it was 109%; in the assay on MALME-3M melanoma it was 80.4%. The growth in the assay on MDA-MB-231 breast was 96.5%; with RXF 393 renal, 103%; in the assay with SF-268 CNS it was 103%; in the assay with SF-295 CNS, 102%; in the assay on SF-539 CNS, 94.3%; in the assay on UACC-257 melanoma, 94.6%. The growth in the assay with M14 melanoma was 94.1%.

As to `COc1cc([C@@H]2c3cc4c(cc3[C@H](O)[C@H]3COC(=O)[C@H]23)OCO4)cc(OC)c1OC`, the growth in the assay on NCI-H23 lung was 13.1%; with NCI-H226 lung it was -9.84% (active); in the assay on NCI-H460 lung, 9.21% (active); in the assay with HOP-92 NSCLC, 11.3%; in the assay with A549/ATCC NSCLC, 14.2%; in the assay on 786-0 renal, 12.4%. In addition, the growth in the assay with COLO 205 colon is -57.8% (active); with DU-145 prostate it was -23.9% (active); in the assay on MALME-3M melanoma, 54.2%; in the assay on MDA-MB-231 breast it was 10.1%; in the assay on RXF 393 renal, 41%; with SF-268 CNS, 27.3%. The growth was -14.1% (active) with SF-295 CNS, 5.77% (active) in the assay with SF-539 CNS, 53.2% in the assay with UACC-257 melanoma and 6.41% (active) with M14 melanoma.

For `COC(=O)Nc1nc2ccc(C(=O)c3cccs3)cc2[nH]1`, the growth in the assay with NCI-H23 lung was 14.2%; in the assay with NCI-H226 lung, 0.146% (active); in the assay on NCI-H460 lung it was 7.45% (active); in the assay on HOP-92 NSCLC, 63.9%; in the assay on A549/ATCC NSCLC, 19.5%; in the assay on 786-0 renal it was 19%. The growth in the assay on COLO 205 colon is -40% (active); in the assay on DU-145 prostate, -1.55% (active); in the assay on MALME-3M melanoma, 36.2%; in the assay on MDA-MB-231 breast, 24%; in the assay on RXF 393 renal, 44.9%; with SF-268 CNS, 36.9%. Besides, the growth in the assay on SF-295 CNS was -9.66% (active); in the assay with SF-539 CNS, 10.3%; in the assay with UACC-257 melanoma, 56%; with M14 melanoma, 3.53% (active).

With `Cc1ccccc1N=C(c1ccccc1)C1C(=O)c2ccccc2C1=O`, the growth was 87.6% in the assay with NCI-H23 lung; 90.4% in the assay on NCI-H226 lung; 98.8% with HOP-62 NSCLC; 101% in the assay on NCI-H460 lung; 72.7% in the assay with HOP-92 NSCLC; 59% in the assay on NCI-H522 lung. Besides, the growth was 88.6% in the assay with 786-0 renal; 103% in the assay on COLO 205 colon; 61.8% in the assay with K-562 leukemia; 98.7% with MDA-MB-231 breast; 88.1% with SF-268 CNS; 93.6% with SF-295 CNS. Further, the values for the growth in the assay on SF-539 CNS, with UACC-257 melanoma and with M14 melanoma were 77.8%, 96% and 78%, respectively.

With `CCc1nc(N)nc(N)c1-c1ccc(Cl)cc1`, the growth was 64.4% with NCI-H23 lung; 65.7% with NCI-H226 lung; 64.2% in the assay on HOP-62 NSCLC; 21.2% in the assay on NCI-H460 lung; 97.7% with HOP-92 NSCLC; 83% with NCI-H522 lung. Also, the growth was 26.6% in the assay on A549/ATCC NSCLC; 35.9% with 786-0 renal; 76.5% in the assay on COLO 205 colon; 55.4% with DU-145 prostate; 20.3% in the assay with K-562 leukemia; 69.9% in the assay with MDA-MB-231 breast. Further, the growth in the assay on RXF 393 renal is 71.6%; with SF-268 CNS, 49.2%; with SF-295 CNS, 37.5%; with UACC-257 melanoma, 72.4%; with M14 melanoma, 40.9%.

`C=CCOC(=O)C(=O)OCC=C`: the growth in the assay on NCI-H23 lung was 110%; in the assay on NCI-H226 lung it was 99.7%; in the assay on HOP-62 NSCLC, 92.7%; in the assay with NCI-H460 lung, 112%; in the assay with HOP-92 NSCLC, 90%; with NCI-H522 lung it was 96.6%. Also, the growth in the assay with A549/ATCC NSCLC is 109%; in the assay with 786-0 renal, 106%; with DU-145 prostate, 112%; with K-562 leukemia it was 95.1%; with MALME-3M melanoma it was 139%; with MDA-MB-231 breast, 108%. The growth was 103% with RXF 393 renal; 103% in the assay with SF-268 CNS; 154% in the assay on SF-295 CNS; 91.8% in the assay on SF-539 CNS; 102% with UACC-257 melanoma.

On to `CCOC(=O)CNN`, for which the growth was 102% in the assay on NCI-H23 lung; 90.7% in the assay with NCI-H226 lung; 98% in the assay with NCI-H322M lung; 99.4% with HOP-92 NSCLC; 96.7% in the assay on NCI-H522 lung; 101% in the assay with A549/ATCC NSCLC. The growth with 786-0 renal was 106%; with COLO 205 colon it was 110%; in the assay on DU-145 prostate it was 98.6%; in the assay with K-562 leukemia it was 79.5%; in the assay with MALME-3M melanoma it was 103%; in the assay on MDA-MB-231 breast, 107%. Further, the growth in the assay with RXF 393 renal is 108%; with SF-268 CNS, 103%; in the assay with SF-295 CNS, 102%; with SF-539 CNS it was 108%; in the assay with UACC-257 melanoma, 97%; with M14 melanoma, 107%.

For the compound `C/C(=N/NC(N)=O)c1ccco1`, the growth is 97.1% in the assay with NCI-H23 lung; 107% in the assay with NCI-H322M lung; 85.7% in the assay with HOP-62 NSCLC; 107% in the assay with NCI-H460 lung; 89.8% in the assay with HOP-92 NSCLC; 90.5% in the assay with NCI-H522 lung. Also, the growth was 83.7% with A549/ATCC NSCLC; 99.9% with 786-0 renal; 105% in the assay with COLO 205 colon; 110% in the assay with DU-145 prostate; 88.3% with K-562 leukemia; 93.4% in the assay on MALME-3M melanoma. Further, the growth with MDA-MB-231 breast was 118%; in the assay on RXF 393 renal, 108%; in the assay on SF-268 CNS, 104%; in the assay with SF-295 CNS, 104%; with SF-539 CNS, 101%; in the assay with UACC-257 melanoma it was 83%. The growth with M14 melanoma was 91.8%.

Consider `N#Cc1ccc(OC(=O)Nc2ccc(Cl)c(Cl)c2)cc1`, for which the growth in the assay on NCI-H23 lung is 39.6%; with NCI-H226 lung, 63.7%; with NCI-H322M lung, 89.4%; in the assay with NCI-H460 lung it was 99.8%; in the assay on NCI-H522 lung it was 24.5%; in the assay on A549/ATCC NSCLC, 47.2%. Moreover, the growth in the assay on 786-0 renal is 89.5%; in the assay on COLO 205 colon, 96.3%; with DU-145 prostate, 72.3%; with K-562 leukemia, 44%; with MALME-3M melanoma, 72.9%; in the assay on MDA-MB-231 breast, 93%. Further, the growth in the assay with RXF 393 renal was 91.5%; in the assay with SF-268 CNS, 94.4%; in the assay with SF-295 CNS, 41.4%; with SF-539 CNS, 91.5%; with UACC-257 melanoma, 86.2%; in the assay with M14 melanoma, 76.6%.

Take `COC(=O)Nc1cccc(Cl)c1OC`: the growth was 107% with NCI-H23 lung; 96.5% in the assay with NCI-H226 lung; 107% in the assay on NCI-H322M lung; 38.2% in the assay with NCI-H460 lung; 92.7% in the assay on NCI-H522 lung; 106% with A549/ATCC NSCLC. Moreover, the growth in the assay with 786-0 renal was 104%; in the assay with COLO 205 colon, 127%; with DU-145 prostate, 114%; in the assay on K-562 leukemia, 113%; with MALME-3M melanoma, 106%; in the assay on MDA-MB-231 breast, 124%. Further, the growth in the assay with RXF 393 renal was 90%; in the assay on SF-268 CNS, 107%; in the assay on SF-295 CNS, 81.8%; in the assay with SF-539 CNS it was 98.2%; in the assay on UACC-257 melanoma, 103%; in the assay with M14 melanoma, 110%.
